These results are taken from PubChem BioAssay (Tox21).

A short description of test [1]: qHTS assay for small molecules that induce genotoxicity in human embryonic kidney cells expressing luciferase-tagged ATAD5 (AID 651632). Further: nearly all actives have a fitted effect of over 15% in size. Further: potency means the concentration at half of the fitted maximal effect. The following applies: HEK293T ATAD5-luciferase induction, 16 h; series mostly up to 83.3 µM. In a few lines:
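Cells were seeded at 2,000 per well, dosed with compound, and incubated 16 hr at 37C in 5% CO2. Luciferase activity was then quantified after a 30 min room-temperature incubation with Amplite.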
On the technique in general: In qHTS, concentration-response curves come from the screen itself.

The nature of test [2]: qHTS assay for small molecule agonists of the p53 signaling pathway - cell viability (AID 651633; calls by dose curve; further: nearly all actives have a fitted effect of over 30% in size; further: potency means the concentration at half of the fitted maximal effect). The following applies: p53RE-bla HCT-116 viability, ATP luminescence, 16 h; series mostly up to 83.3 µM. Put shortly: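 p53RE-bla cells, seeded at 4,000 per well and rested 5 h at 37 C/5% CO2, received compounds in DMSO for 16 h at 37 C. CellTiter-Glo was then added, and luminescence was read after 30 min at room temperature to gauge cytotoxicity.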

The nature of test [3]: qHTS assay for small molecules that induce genotoxicity in human embryonic kidney cells expressing luciferase-tagged ATAD5 - cell viability (AID 651634; calls by dose curve; further: nearly all actives have a fitted effect of over 25% in size; further: potency means the concentration at half of the fitted maximal effect). The settings on record: HEK293T ATAD5-luc cells viability, CellTiter-Fluor, 15.5 h; series mostly up to 83.3 µM. Put shortly: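 Cells (HEK293T, luciferase-tagged ATAD5) are seeded at 2,000 per well, dosed with compound or DMSO vehicle, and incubated 15.5 hr at 37C and 5% CO2. CellTiter-Fluor is added for 30 min before fluorescence is measured.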

A short description of test [4]: qHTS assay for small molecule disruptors of the mitochondrial membrane potential - cell viability (AID 720634; calls by dose curve;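 further: human HepG2 liver cancer cells; nearly all actives have a fitted effect of over 20% in size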). The following applies: HepG2 viability, ATP luminescence (CellTiter-Glo), 1 h; series mostly up to 83.2 µM. In a few lines: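 Cytotoxicity was measured by ATP quantitation in HepG2 wells that had first been treated with compound for 1 hr and stained with m-MPI dye; CellTiter-Glo incubation was 30 min at room temperature.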

Test [5] can be described thus: qHTS assay to test for compound auto fluorescence at 590 nm (red) in HepG2 cells (AID 720674). The settings on record: HepG2 autofluorescence, red 540/590 nm, 1 h; series mostly up to 46 µM. Put shortly: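 Compound auto-fluorescence is scored relative to Rose Bengal sodium, measured at 540/590 nm in live HepG2 cultures after 1 hr compound contact (37 C, 5% CO2).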

The nature of test [6]: qHTS assay to test for compound auto fluorescence at 535 nm (green) in HepG2 cells (AID 720675). The settings on record: green autofluorescence 485/535 nm, 1 h; series mostly up to 46 µM.
A short description of test [7]: qHTS assay to test for compound auto fluorescence at 460 nm (blue) in HEK293 cells (AID 720678). The settings on record: blue autofluorescence 405/460 nm; series mostly up to 46 µM. Put shortly: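 HEK293 cells (2,000 per well, medium with 10% dialyzed FBS) attached for 4-5 hr at 37C, then received compound and stood overnight at 37C, 5% CO2. Blue fluorescence was read at Ex/Em 405/460 nm and expressed relative to triamterene.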

A short description of test [8]: qHTS assay to test for compound auto fluorescence at 590 nm (red) in HEK293 cells (AID 720679). The following applies: red autofluorescence 540/590 nm; series mostly up to 46 µM. Put shortly:
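HEK293 cells (2,000/well, medium with 10% dialyzed FBS) attached for 4-5 hr at 37C, received 23 nL compound and were incubated overnight at 37C, 5% CO2. Red fluorescence was then read at 540/590nm Ex/Em, referenced to Rose Bengal sodium.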

The nature of test [9]: qHTS assay for small molecule disruptors of the mitochondrial membrane potential (AID 720635). Further: potency means the concentration at half of the fitted maximal effect. The following applies: HepG2 mitochondrial membrane potential, Mito-MPS dye ratio; series mostly up to 83.2 µM. In a few lines:
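HepG2 cells (2,000/well) attached overnight at 37C, then took compound for 1 hr at 37C, 5% CO2. Mito-MPS dye was added for 30 min; fluorescence was read at 490/535 nm (monomers) and 540/590 nm (aggregates).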

Structures are written as SMILES. Inconclusive results are not listed. Calls of active or inactive are those of the source. Unless noted, the call rests on the fitted dose curve; in most records, active means well fitted curve in the direction sought with a large enough effect in the repeat runs; inconclusive means weak or mixed curves; inactive means no such curve, though single readings can be large; an effect the other way counts as inactive or inconclusive. Positions of bridges follow the written chain, without caps; N, C: chain ends. Non-standard residues stand in square brackets, D forms with d. Residues, ends and D or L forms follow the SMILES beside them. ξ: configuration not given here. *: point of attachment. d(aThr) = C[C@@H](O)[C@@H](N)C(=O)O; ξThr(3R) = C[C@@H](O)C(N)C(=O)O; X3 = CC[C@@H](C)CCCCC(=O)*; dDab = NCC[C@@H](N)C(=O)O

On to `O=C(OC1C[C@@H]2CC3C[C@H](C1)N2CC3=O)c1c[nH]c2ccccc12` (stereo partly drawn), for which the Potency entry in test [1], in test [2], in [3], in test [4], in [5] and in test [6] was “inactive” throughout. The Potency result in test [7] and in [8] was “inactive” throughout.

Regarding `CC[C@H](C)[C@@H]1NC(=O)[C@H](Cc2ccc(O)cc2)NC(=O)[C@@H](N)CSSC[C@@H](C(=O)N2CCC[C@H]2C(=O)N[C@@H](CC(C)C)C(=O)NCC(N)=O)NC(=O)[C@H](CC(N)=O)NC(=O)[C@H](CCC(N)=O)NC1=O`, the Potency result in test [1], in test [2], in test [3], in test [4], in test [5] and in [6] was “inactive” each time. In addition, the Potency entry in [7] and in test [8] was “inactive” each time.

For the molecule `CC1=C(/C=C/C(C)=C/C=C/C(C)=C/C(=O)Oc2c(C)c(C)c3c(c2C)CC[C@@](C)(CCC[C@H](C)CCC[C@H](C)CCCC(C)C)O3)C(C)(C)CCC1`, the Potency entry in test [1], in test [2], in test [3], in test [4], in [5] and in test [6] was “inactive” each time. Moreover, the Potency entry in test [7] and in test [8] was “inactive” each time.

With `CO/N=C(\C(=O)N[C@@H]1C(=O)N2C(C(=O)O)=C(CSc3nnnn3C)CS[C@H]12)c1csc(N)n1`, the Potency result in test [1], in test [2], in test [3], in [4], in [5] and in [6] was “inactive” in each case. Also, the Potency entry in test [7] and in test [8] was “inactive” in each case.

Regarding `CC(=O)N[C@@H]([C@@H](O)[C@H](O)[C@H](O)CO)[C@@H](O)CC(=O)C(=O)O`, the Potency entry in test [1], in test [2], in [3], in [9], in test [5] and in [6] was “inactive” in each case. Further, the Potency entry in [7] and in test [8] was “inactive” throughout.

With `C[C@H](/C=C/[C@H](C)C(C)(C)O)[C@H]1CC[C@H]2/C(=C/C=C3C[C@@H](O)C[C@H](O)C3)CCC[C@]12C`, the Potency result in [1], in [3], in [4], in test [5], in test [6] and in test [7] was “inactive” each time. Moreover, the Potency result in [8] was “inactive”. Further, in [2], the Potency is 8.41 µM (active).

In the case of `CC(O)[C@H]1CC[C@H]2[C@@H]3CC[C@@H]4C[C@@H](O)CC[C@]4(C)[C@H]3CC[C@]12C` (stereo partly drawn), the Potency entry in test [1], in [2], in test [3], in test [9], in test [5] and in test [6] was “inactive” each time. In addition, the Potency result in [7] and in test [8] was “inactive” throughout.

As to `C=C1CC[C@@H]2[C@](C)(CO)[C@H](O)CC[C@@]2(C)[C@@H]1C/C=C1/C(=O)OC[C@H]1O`, the Potency entry in test [1], in test [2], in [3], in test [9], in test [5] and in [6] was “inactive” each time. Further, the Potency result in test [7] and in [8] was “inactive” each time.

`COc1ccc(C[C@H](N)C(=O)N[C@H]2[C@@H](O)[C@H](n3cnc4c(N(C)C)ncnc43)O[C@@H]2CO)cc1`: the Potency in [1] was 1.06 µM (active); in test [2], 5.96 µM (active); in test [3] it was 2.66 µM (active). In addition, the Potency result in test [4], in test [5], in test [6], in test [7] and in [8] was “inactive” throughout.

As for `CC(C)N1CCN(c2ccc(OC[C@H]3CO[C@](Cn4cncn4)(c4ccc(Cl)cc4Cl)O3)cc2)CC1`, the Potency entry in [1], in [3], in test [4], in [5], in test [6] and in test [7] was “inactive” in each case. Moreover, in test [8], the Potency entry is “inactive”. In addition, the Potency in test [2] was 11.4 µM (active).

For `CN1CCN2c3ncccc3Cc3ccccc3C2C1` (stereo not drawn), the Potency entry in test [1], in [2], in test [3], in [4], in test [5] and in [6] was “inactive” each time. Also, the Potency entry in test [7] and in test [8] was “inactive” in each case.

Take `CN1CCC(OC(=O)C(Oc2ccc(Cl)cc2)Oc2ccc(Cl)cc2)CC1`: the Potency result in test [1], in test [2], in [3], in test [4], in test [5] and in test [6] was “inactive” throughout. For the same molecule, the Potency result in [7] and in test [8] was “inactive” in each case.

Turning to `CCCCCCCCCCCCCCCCOCCOCCOCCOCCOCCOCCOCCOCCOCCOCCOCCOCCOCCOCCOCCOCCOCCOCCOCCOCCO`, the Potency result in test [1], in test [5], in test [6], in test [7] and in test [8] was “inactive” each time. Further, the Potency was 6.68 µM (active) in test [2] and 23.7 µM (active) in test [9].

As to `CC[C@@H](C)CCCCC(=O)N[C@H](CCN)C(=O)N[C@@H](C(=O)N[C@H](CCN)C(=O)N[C@@H]1CCNC(=O)C([C@@H](C)O)NC(=O)[C@@H](CCN)NC(=O)[C@@H](CCN)NC(=O)[C@@H](CC(C)C)NC(=O)[C@@H](Cc2ccccc2)NC(=O)[C@@H](CCN)NC1=O)[C@@H](C)O` (stereo partly drawn) (X3-[dDab][d(aThr)][dDab][dDab][dDab][dF][dL][dDab][dDab][ξThr(3R)]; lactam 4-C), the Potency entry in test [1], in [3], in test [4], in test [9], in test [5] and in [6] was “inactive” in each case. In addition, the Potency entry in [7] and in test [8] was “inactive” in each case.

On to `CCC[C@@H]1C[C@@H](C(=O)N[C@@H]([C@H]2O[C@H](SC)[C@H](O)[C@@H](O)[C@H]2O)[C@H](C)Cl)N(C)C1`, for which the Potency result in test [1], in [3], in test [4], in test [9], in test [5] and in test [6] was “inactive” throughout. For the same molecule, the Potency entry in test [7] and in [8] was “inactive” throughout.

For `CCC(Oc1ccccc1)C(=O)N[C@@H]1C(=O)N2[C@@H]1SC(C)(C)[C@@H]2C(=O)O` (stereo partly drawn), the Potency entry in [1], in [2], in [4], in test [5], in test [6] and in test [7] was “inactive” each time. The Potency entry in test [8] was “inactive”.

`O=c1oc2cc(O)ccc2s1`: the Potency entry in [1], in [2], in [4], in test [5], in test [6] and in test [7] was “inactive” throughout. Further, the Potency result in [8] was “inactive”.

Regarding `NC(=O)c1ccc[n+]([C@@H]2O[C@H](COP(=O)([O-])OP(=O)(O)OC[C@H]3O[C@@H](n4cnc5c(N)ncnc54)[C@H](O)[C@@H]3O)[C@@H](O)[C@H]2O)c1`, the Potency result in [1], in test [2], in test [4], in test [5], in test [6] and in test [7] was “inactive” each time. In addition, in test [8], the Potency result was “inactive”.

For the molecule `O=C(O)c1cc(N=Nc2ccc(O)c(C(=O)O)c2)ccc1O`, the Potency result in test [1], in [3], in [4], in [9], in test [5] and in test [6] was “inactive” throughout. Moreover, the Potency entry in [7] and in test [8] was “inactive” throughout.
